This note sets out measurements from the supplement of paper PMC9877034.

Molecules are shown by their SMILES. Structures can show the parent of a compound that is named as a salt. Whole data set: some 1,000 compounds, median “cFRET/donor change relative to DMSO, normalised to beta-lapachone positive control (supercomplex I-IV assembly)” near 0.18, cut for the lowest 2% near -1. The list comes from a sample in which the lowest values are over-represented; it also holds similar structures and randomly drawn compounds.

This test concerns C2C12 (NDUFB8-AcGFP / COX8A-DsRed-Monomer FRET reporter). The test is described as follows: cFRET/donor change relative to DMSO, normalised to beta-lapachone positive control (supercomplex I-IV assembly) (fraction of beta-lapachone effect); higher = more respiratory supercomplex assembly. To be noted: 40 µM; 24 h. Here is the method: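 Cells were treated with 40 uM compound for 24 h and imaged on an IN Cell Analyzer 6000. Corrected FRET was divided by donor signal (cFRET/donor) and measured in two replicate experiments. The score is (mean cFRET/donor of compound - mean DMSO) / (mean beta-lapachone 40 uM - mean DMSO). Compounds flagged for prominent cell death, abnormal morphology or decreased cell number were excluded.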
`Fc1ccc2[nH]c(CN3CCN(c4ccccn4)CC3)cc2c1` displayed a cFRET/donor change of 0.168.
Compound `CC(C)(C=O)Cc1cc(C(C)(C)C)c(O)c(C(C)(C)C)c1` registered a cFRET/donor change of 0.29.
To `N=C(N)c1ccc(OCCCCCOc2ccc(C(=N)N)cc2)cc1` [Pentamidine isethionate] belongs 0.191; to `Cn1c(=O)c(-c2c(Cl)cccc2Cl)cc2cnc(Nc3ccc(N4CCOCC4)cc3)nc21`, -0.227; to `C=C1C(=O)O[C@H]2[C@H]1CC/C(C)=C/CC[C@@]1(C)O[C@@H]21` [Parthenolide], 0.366.
`N=C(N)NC(=O)c1nc(Cl)c(N)nc1N` [Amiloride hydrochloride]: the cFRET/donor change stood at -0.0692.
Compound `c1ccc(C2CN3CCSC3=N2)cc1` (single isomer, unassigned; (-)) [(-)-Tetramisole hydrochloride] came in with a cFRET/donor change of 0.472.
For the compound `O=CN(O)CCCP(=O)(O)O` [Fosmidomycin sodium salt hydrate], the cFRET/donor change was 0.0766.
To `Cc1cccc(-c2[nH]ncc2-c2ccc3ncccc3n2)n1` belongs 0.0385; to `NC(N)=NCc1cccc(I)c1` [m-Iodobenzylguanidine hemisulfate], -0.0455.
To `CCc1cccc(N(C)C(=N)Nc2cccc3ccccc23)c1` belongs 0.203.
As to `NC1CONC1=O` (racemic) [DL-Cycloserine], the cFRET/donor change amounted to 0.397.
`CN(CCOc1ccc(NS(C)(=O)=O)cc1)CCc1ccc(NS(C)(=O)=O)cc1` [Dofetilide] had a cFRET/donor change of 0.532.
Regarding `Cn1cnc([N+](=O)[O-])c1Sc1ncnc2[nH]cnc12` [Azathioprine], the cFRET/donor change stood at 0.496.
Regarding `Cn1ccc2cc3c(cc21)CCN3C(=O)Nc1cccnc1`, the cFRET/donor change is -0.716.
With `O=Nc1ccc2oc(=O)ccc2c1` [6-Nitroso-1,2-benzopyrone], the cFRET/donor change is -1.07.
In the case of `O=c1c(-c2ccc(O)cc2)coc2cc(O)ccc12` [Daidzein] it was 0.201; in that of `O=C1/C(=C/c2cccs2)CC/C1=C\c1cccs1`, 0.584.
On to `Cc1c(O)cccc1C(=O)N[C@@H](CSc1ccccc1)[C@H](O)CN1C[C@H]2CCCC[C@H]2C[C@H]1C(=O)NC(C)(C)C` [Nelfinavir mesylate hydrate], for which the cFRET/donor change is -0.54.
To `NS(=O)(=O)c1nn2cc(-c3ccccc3)nc2s1` belongs -0.298; to `COC1=C(OC)C(=O)c2ccccc2C1=O` [2,3-Dimethoxy-1,4-naphthoquinone], 0.433; to `CN(CCCOc1ccc(Cc2ccccc2)cc1)CCC(=O)O`, 0.52.
`NCC=CC(=O)O` (stereo in doubt) [cis-4-Aminocrotonic acid]: the cFRET/donor change was 0.532.
Consider `Nc1nc2ccc(Cl)cc2n2c(-c3ccccc3)nnc12`, for which the cFRET/donor change is -1.23.
To `O=C(NOCC1CC1)c1cc(Br)c(F)c(F)c1Nc1ccc(I)cc1Cl` belongs 0.176; to `O=C1NCCc2[nH]c(-c3ccncc3)cc21`, -0.0657; to `COc1cccc2c1[C@@H]1CN(CCCCn3c(=O)[nH]c4c(sc5ncc(-c6ccccc6)nc54)c3=O)C[C@@H]1CO2` [Fiduxosin hydrochloride], -1.25.
For `CCNC(=O)[C@H]1O[C@@H](n2cnc3c(N)nc(NCCc4ccc(CCC(=O)O)cc4)nc32)[C@H](O)[C@@H]1O`, the cFRET/donor change was -0.069.
To `CC(C)(NS(=O)(=O)c1ccc(Oc2ccc(F)cc2)cc1)C(=O)NO` belongs 0.196; to `Oc1cc2c(c(Cl)c1O)CCNCC2c1ccccc1` (racemic) [(±)-6-Chloro-PB hydrobromide], 2.85; to `C[C@H](CCC(=O)NCCS(=O)(=O)O)[C@H]1CC[C@H]2[C@@H]3[C@H](O)C[C@@H]4C[C@H](O)CC[C@]4(C)[C@H]3C[C@H](O)[C@]12C` [Sodium Taurocholate hydrate], 0.0638.
Consider `CCc1ccc(/C=C2/SC(=S)NC2=O)cc1`, for which the cFRET/donor change is -1.41.
`O=C(O[C@@H]1C[C@@H]2C[C@H]3C[C@H](C1)N2CC3=O)c1c[nH]c2ccccc12` [Dolasetron mesylate hydrate] yielded a cFRET/donor change of 0.115.
Compound `O=C1Nc2ccc(I)cc2/C1=C/c1cc(Br)c(O)c(Br)c1` returned a cFRET/donor change of -3.
In the case of `CCCCCCCCCCCCCCCCCCN(CCCCCCCCCCCCCCCCCC)CCCN(CCO)CCO` [Avridine] it was 0.401.
To `NC(=O)C1=CN(C2OC(COP(=O)(O)OP(=O)(O)OC[C@H]3O[C@@H](n4cnc5c(N)ncnc54)C(OP(=O)(O)O)[C@H]3O)C(O)C2O)C=CC1` (stereo partly drawn) [NADPH tetrasodium] belongs -0.198; to `O=C1NC(=O)/C(=C\c2ccc3nccnc3c2)S1`, 2.84; to `NS(=O)(=O)c1ccc(-n2nc(C(F)(F)F)cc2-c2ccc(Cl)cc2)cc1`, 0.219.
In turn, `O=C(O)/C=C/c1cnc[nH]1` [4-Imidazoleacrylic acid] had a cFRET/donor change of 0.18.
To `CN1C2CCCC1CC(NC(=O)c1nn(C)c3ccccc13)C2` (stereo not drawn) [Granisetron hydrochloride] belongs 0.333; to `NC(C(=O)O)C(O)C(=O)O` (racemic) [DL-threo-beta-hydroxyaspartic acid], -0.112; to `c1ccc(C(NCCNC(c2ccccc2)c2ccccc2)c2ccccc2)cc1`, 0.0957.
`CCOC(=O)[C@@H](N)Cc1ccc(O)c(O)c1` [L-Dopa ethyl ester] had a cFRET/donor change of -0.101.
With `COc1ccc(S(=O)(=O)Nc2nc(-c3cccc([N+](=O)[O-])c3)cs2)cc1OC`, the cFRET/donor change was 0.458.
In the case of `CN1Cc2sccc2C(c2ccc(O)c(O)c2)C1` (configuration not stated) it was 0.596.
Take `Nc1nc2c(c(=O)[nH]1)C[C@@H](CCc1ccc(C(=O)N[C@@H](CCC(=O)O)C(=O)O)cc1)CN2` [Lometrexol hydrate]: the cFRET/donor change is -0.284.
`CC(N)(Cc1ccc(O)cc1)C(=O)O` (racemic) [DL-alpha-Methyl-p-tyrosine] had a cFRET/donor change of -0.224.
The compound `CCc1cncnc1N1CCN(Cc2nc3ccc(C(F)(F)F)cc3[nH]2)CC1` returned a cFRET/donor change of 0.351.
As to `COc1ccccc1CNC1CCCNC1c1ccccc1` (configuration not stated), the cFRET/donor change was found to be 0.266.
`CC1=C(C(=O)O)N2C(=O)[C@@H](NC(=O)[C@H](N)c3ccccc3)[C@H]2SC1` [Cephalexin hydrate] returned a cFRET/donor change of 0.038.
In the case of `Nc1ccn([C@@H]2O[C@H](CO)[C@@H](O)C2(F)F)c(=O)n1` [Gemcitabine hydrochloride] it was 0.261; in that of `C=CC1=C(C)c2cc3[nH]c(cc4nc(cc5[nH]c(cc1n2)c(C)c5CCC(=O)O)C(CCC(=O)O)=C4C)c(C)c3C=C` [Protoporphyrin IX disodium], 3.12.
